Data from PubChem BioAssay (EPA / NIEHS).
Inconclusive results are not listed. Activity calls are given as the source filed them. Rule for the calls: active = hit-call score of the fitted dose curve at least 0.9, where 1 is the maximum; inconclusive = response in the unintended direction; inactive = score below 0.9.

Assay: CCTE_Mundy_HCI_Cortical_Synap_Neur_Matur_NeuronCount: CCTE's Synaptogenesis and Neurite Maturation Assay in rat cortical cells for Neuron Count, Mundy Lab (AID 2284242);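 for AC50: hits reduce neuron count versus DMSO baseline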
In short: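 Rat primary cortical cells, AraC added at DIV 5, dosed with media change from DIV 7 to DIV 12. Fixed, Hoechst-stained and immunolabelled for MAP2 and synaptophysin; neuron number counted by high-content imaging, loss fitted versus DMSO.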

Row | Compound | outcome | AC50
1 | Nc1cc(Cl)cc(C(=O)O)c1Cl | inactive | 
2 | CC(C)(C)C(O)(CCc1ccc(Cl)cc1)Cn1cncn1 (stereo unspecified) | inactive | 
3 | CC(C)COC(=O)c1ccccc1C(=O)OCC(C)C |  | 80.3 µM (active)
4 | COP(=S)(OC)SCN1C(=O)c2ccccc2C1=O | inactive | 
5 | [O-][Cl+]O | inactive | 
6 | CCC[CH2][Sn]([Cl])([CH2]CCC)[CH2]CCC |  | 0.0308 µM (active)
7 | OCCOCCO | inactive | 
8 | ClC1=C(Cl)C2(Cl)C3C(Cl)C=CC3C1(Cl)C2(Cl)Cl (stereo unspecified) |  | 11.5 µM (active)
9 | CCCCOC(=O)c1ccccc1C(=O)OCc1ccccc1 |  | 50.5 µM (active)
10 | CNC(=O)Oc1cccc2c1OC(C)(C)C2 | inactive | 
11 | COC(=O)Nc1nc2ccccc2[nH]1 | inactive | 
